Test results from PubChem BioAssay.
Calls of active or inactive are those of the source. No rule for the calls is given here.

Assay: P. aeruginosa biofilm formation inhibitors, primary screen, PAO1 strain, BacTiter-Glo luminescence, LB-PBS (AID 1144)
Settings: 12 h, higher = more signal

z-score, inactive:
COC(=O)C(CC#Cc1ccc2c(c1)[C@]1(C(=O)N2)[C@H](c2ccc(O)cc2)N2[C@H](c3ccccc3)[C@H](c3ccccc3)OC(=O)[C@H]2[C@@H]1C(=O)N1CCCCCCC1)C(=O)OC -1.77, CC(C)=CCCC(C)=CC(O)C1C=CC2C(=O)N(c3ccccc3)C(=O)C2N1Nc1ccccc1F (stereo not given) -1.45, CN(C)CCCCNC(=O)[C@H]1C[C@H]2C(=O)N[C@@H](CCCC[N+](C)(C)C)C(=O)N2[C@H]1c1ccc(O)cc1 1.04, CN(C)CCCNC(=O)[C@@H]1c2ccccc2C(=O)N(C2CCCCC2)[C@H]1c1ccc(CO)cc1 -0.312, CC(C)CNC(=O)[C@@H]1c2ccccc2C(=O)N(C2CCCCC2)[C@H]1c1ccc(CO)cc1 -0.466, O=C1C2C=CC(C(O)c3ccco3)N(Nc3ccccc3)C2C(=O)N1c1ccccc1 (stereo not given) -0.497, COc1ccc([Si](C)(C)[C@@H]2[C@@H](CCn3cc([C@H](O)c4ccccc4)nn3)O[C@]3(C(=O)N(c4ccccc4)c4ccccc43)[C@H]2C)cc1 0.506, CCCNC(=O)[C@@]1(Sc2ccc(C)cc2)CC(=O)N(C2CCCCC2)[C@@H]1c1ccc(CO)cc1I 0.687, COC(=O)C(CC#Cc1ccc2c(c1)[C@]1(C(=O)N2)[C@H](C(=O)Nc2nc3ccccc3s2)[C@H]2C(=O)O[C@H](c3ccccc3)[C@H](c3ccccc3)N2[C@@H]1c1ccc(OCCO)cc1)C(=O)OC -1.7, CC(=O)NCCCC[C@@H]1NC(=O)[C@@H]2C[C@H](C(=O)NCCCCCCN)[C@H](c3cccc(OCCO)c3)N2C1=O 0.615, COc1ccc([Si](C)(C)[C@H]2[C@H](CCO)O[C@@]3(C(=O)N(Cc4ccc(N5C(=O)c6ccccc6Oc6ccccc65)cc4)c4ccccc43)[C@@H]2C)cc1 -1.75, CCCCC=C[C@@H](NC(=O)c1ccccc1)c1ccccc1 -0.287, COCCOC(=O)N1C(=O)[C@@]2(c3cc(C#CC4=CCCCC4)ccc31)[C@H](C(=O)N1CCCCCCC1)[C@H]1C(=O)O[C@H](c3ccccc3)[C@H](c3ccccc3)N1[C@@H]2c1ccc(OCCO)cc1 -0.0896, COCCOC(=O)N1C(=O)[C@@]2(c3cc(C#CCNC(N)=O)ccc31)[C@H](c1ccc(O)cc1)N1[C@H](c3ccccc3)[C@H](c3ccccc3)OC(=O)[C@H]1[C@@H]2C(=O)N1CCN(c2ncccn2)CC1 -0.648, COCCOC(=O)N1C(=O)[C@@]2(c3cc(C#CCCO)ccc31)[C@H](c1ccccc1OCCO)N1[C@H](c3ccccc3)[C@H](c3ccccc3)OC(=O)[C@H]1[C@@H]2C(=O)N1CCCCCCC1 -1.29, CC(=O)N1CC(C(O)C2C=CC3C(=O)NC(=O)C3N2Nc2ccc(Cl)cc2Cl)c2ccccc21 (stereo not given) -0.651, COc1cc2c(cc1OC)CN(C(=O)[C@@H]1[C@H]3C(=O)O[C@H](c4ccccc4)[C@H](c4ccccc4)N3[C@H](c3ccc(O)cc3)[C@@]13C(=O)Nc1ccc(C#CCCO)cc13)CC2 -0.403, NCCCCCNC(=O)[C@H]1C[C@H]2C(=O)N[C@@H](Cc3ccccc3)C(=O)N2[C@H]1c1ccc(O)cc1 -0.0304, CC(C)OC(=O)CC(=O)CC(O)c1ccc([N+](=O)[O-])cc1 (stereo not given) 0.402, CCCNC(=O)[C@@]1(C)c2ccccc2C(=O)N(Cc2ccccc2)[C@H]1c1ccc(CO)cc1 0.62, COC(=O)[C@@]1(Cc2ccc(OC)cc2)[C@H]2c3cc(C(=O)N4CCCC4)n(Cc4cc(C)n(C)n4)c3C[C@H]2CN1C(=O)c1ccccc1 0.463, C=CCC(OC(C)=O)[C@@H]1[C@@H](N(Cc2ccc(-c3cccc(C(F)(F)F)c3)o2)C(=O)c2ccc(C)cc2)c2cc(OCCCO)ccc2N1C(=O)Cc1ccc(OC)cc1 (stereo not given in full) -0.853, CC(=O)n1cc(C(O)C2C=CC3C(=O)N(c4ccccc4)C(=O)C3N2Nc2ccc(C(C)C)cc2)c2ccccc21 (stereo not given) -0.827, C=CCC(OC(C)=O)[C@@H]1[C@@H](N(Cc2ccc(-c3ccccc3)cc2)C(=O)c2ccc(C)cc2)c2cc(OCCCO)ccc2N1C(=O)Cc1ccc2ccccc2c1 (stereo not given in full) -0.0727, COc1cc(C(O)C2C=CC3C(=O)N(Cc4ccccc4)C(=O)C3N2n2cnnc2)cc(OC)c1OC (stereo not given) -1.77, COc1ccc(C(=O)Nc2cccc(CN3C(=O)[C@@]4(O[C@@H](CC(=O)N(CCO)Cc5ccccc5)[C@H]([Si](C)(C)c5ccc(OC)cc5)[C@H]4C)c4ccccc43)c2)cc1 -0.244, C=CCC(OC(C)=O)[C@@H]1[C@@H](N(Cc2ccc(-c3cccc(C(F)(F)F)c3)o2)C(=O)Cc2ccc(OC)cc2)c2cc(OCCCO)ccc2N1C(=O)Cc1ccc2ccccc2c1 (stereo not given in full) -0.787, CO[C@H]1O[C@H](CO)[C@@H](OC(=O)c2ccc(Br)cc2)[C@@H]2OC(=O)[C@H](Cc3ccccc3)C/C=C/C[C@@H](Cc3ccccc3)C(=O)O[C@@H]12 -1.16, O=C(CS)NCCCCCCNC(=O)[C@@H]1C[C@@H]2C(=O)NCC(=O)N2[C@@H]1c1ccc(O)cc1 -1.26, COCCOC(=O)N1C(=O)[C@@]2(c3cc(C#CCNC(N)=O)ccc31)[C@H](c1ccc(OCCO)cc1)N1[C@H](c3ccccc3)[C@H](c3ccccc3)OC(=O)[C@H]1[C@@H]2C(=O)NC[C@H](O)c1ccccc1 -0.498, CC(C)C[C@@H]1NC(=O)CNC(=O)[C@@]23C(=O)N[C@@H](Cc4ccccc4)C2[C@H](C)[C@@]2(C)O[C@H]2C3/C=C/C/C=C\CNC1=O (stereo not given in full) -0.826, COCCOC(=O)N1C(=O)[C@@]2(c3cc(C#CC4(O)CCCCCC4)ccc31)[C@H](c1ccc(OCCO)cc1)N1[C@H](c3ccccc3)[C@H](c3ccccc3)OC(=O)[C@H]1[C@@H]2C(=O)Nc1nc2ccccc2s1 0.3, COCCOC(=O)N1C(=O)[C@@]2(c3cc(C#CCC(C(=O)OC)C(=O)OC)ccc31)[C@H](C(=O)NC[C@H](O)c1ccccc1)[C@H]1C(=O)O[C@H](c3ccccc3)[C@H](c3ccccc3)N1[C@@H]2c1ccc(O)cc1 -0.766, C=C(C(=O)CC[C@H](OC(=O)c1ccccc1-c1ccccc1C(=O)O)c1ccccc1OCCO)C(C)C -0.0112, C=C(C)[C@@H]1CC=C(C(O)C2C=CC3C(=O)N(c4ccccc4)C(=O)C3N2Nc2ccc(C#N)cc2)CC1 (stereo not given in full) -1.68
